Results as given in PubChem BioAssay AID1159580 (chemical genetic matrix, 2015).
Where “and” joins values, the source holds several entries; their conditions need not be identical. Equal values may be shown once. Hit rate of the full screen: of about 5,500 compounds, about 2,000 (36%) were called active. Another 18% or so got no clear call; they are omitted. Rule as the data show it: active = normalized growth mostly below about 0.91 (no sharp cut-off); inconclusive = no clear call, values can overlap the other calls; inactive = mostly above about 0.92. This is one part of the list.

Assay: chemical genetic growth profiling, strain panel (AID 1159580);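 also: tested at 20 µM; growth read once vehicle control cultures reached saturation at 30 °C; 1 = growth at the plate median or of vehicle wells; lower values mean less growth of the strain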
Settings: S. cerevisiae deletion strains, growth OD

Measured: normalized growth

NCC(O)(CS(=O)(=O)O)c1ccc(Cl)cc1 (configuration not stated)
inactive: locus YAL040C, strain CLN3, hits give low values 1.07 | locus YCL061C, strain MRC1 (second series), hits give low values 0.995 | locus YDR150W, strain NUM1, hits give low values 1.02 | locus YER002W, strain NOP16, hits give low values 1.02 | locus YGR078C, strain PAC10, hits give low values 0.99 | locus YMR263W, strain SAP30, hits give low values 1 | locus YNL153C, strain GIM3, hits give low values 1 | locus YNL175C, strain NOP13, hits give low values 0.979 | locus YNL197C, strain WHI3, hits give low values 0.98 | locus YNL224C, strain SQS1, hits give low values 1.01 | locus YOR083W, strain WHI5 (second series), hits give low values 1 | locus YPL241C, strain CIN2, hits give low values 1

COc1ccc([C@@H]2CC(=O)c3c(O)cc(O[C@@H]4O[C@H](CO[C@H]5O[C@@H](C)[C@H](O)[C@@H](O)[C@H]5O)[C@@H](O)[C@H](O)[C@H]4O)cc3O2)cc1O
inactive: locus YAL013W, strain DEP1, hits give low values 0.995 | locus YAL021C, strain ccr4, hits give low values 1.01 | locus YAL026C, strain drs2, hits give low values 0.98 | locus YAL030W, strain snc1, hits give low values 0.993 | locus YBL061C, strain skt5, hits give low values 0.969 | locus YBR009C, strain hhf1, hits give low values 0.937 | locus YBR021W, strain FUR4, hits give low values 0.988 | locus YBR023C, strain chs3, hits give low values 0.993 | locus YBR171W, strain sec66, hits give low values 0.976 | locus YBR229C, strain ROT2, hits give low values 0.993 | locus YBR231C, strain swc5, hits give low values 0.987 | locus YBR279W, strain paf1, hits give low values 0.986 | locus YCL011C, strain gbp2, hits give low values 0.975 | locus YCL016C, strain dcc1, hits give low values 0.995 | locus YCL029C, strain bik1, hits give low values 0.971 | locus YCL061C, strain MRC1, hits give low values 0.977 | locus YCL069W, strain vba3, hits give low values 0.988 | locus YCR088W, strain abp1, hits give low values 0.989 | locus YDL005C, strain med2, hits give low values 0.98 | locus YDL035C, strain GPR1, hits give low values 0.991 | locus YDL040C, strain nat1, hits give low values 0.993 | locus YDL074C, strain BRE1, hits give low values 0.984 | locus YDL101C, strain DUN1, hits give low values 0.994 | locus YDL185W, strain tfp1, hits give low values 0.98 | locus YDL192W, strain arf1, hits give low values 0.993 | locus YDR001C, strain nth1, hits give low values 0.99 | locus YDR069C, strain doa4, hits give low values 0.985 | locus YDR101C, strain arx1, hits give low values 0.968 | locus YDR137W, strain rgp1, hits give low values 1.04 | locus YDR159W, strain sac3, hits give low values 0.977 | locus YDR162C, strain NBP2, hits give low values 1.01 | locus YDR195W, strain ref2 0.932 | locus YDR297W, strain sur2, hits give low values 0.98 | locus YDR318W, strain mcm21, hits give low values 0.994 | locus YDR334W, strain swr1, hits give low values 0.998 | locus YDR335W, strain msn5, hits give low values 0.982 | locus YDR388W, hits give low values 0.977 | locus YDR392W, strain spt3, hits give low values 0.907 | locus YDR502C, strain sam2, hits give low values 0.981 | locus YEL003W, strain gim4, hits give low values 0.982 | locus YEL037C, strain rad23, hits give low values 0.991 | locus YEL061C, strain CIN8 (second series), hits give low values 0.981 | locus YEL061C, strain CIN8, hits give low values 1 | locus YER015W, strain faa2, hits give low values 0.979 | locus YER016W, strain bim1, hits give low values 0.995 | locus YER110C, hits give low values 0.973 | locus YER111C, strain swi4, hits give low values 0.97 | locus YER155C, strain BEM2 (second series), hits give low values 0.987 | locus YER155C, strain BEM2, hits give low values 0.988 | locus YER167W, strain BCK2, hits give low values 0.991 | locus YFR010W, strain ubp6, hits give low values 0.976 | locus YGL078C, strain dbp3, hits give low values 0.967 | locus YGL086W, strain mad1, hits give low values 0.979 | locus YGL167C, strain pmr1, hits give low values 0.965 | locus YGL173C, strain kem1, hits give low values 0.968 | locus YGL227W, strain vid30, hits give low values 0.973 | locus YGL240W, strain doc1, hits give low values 0.98 | locus YGL248W, strain PDE1, hits give low values 1 | locus YGL253W, strain hxk2, hits give low values 0.999 | locus YGR135W, strain pre9, hits give low values 0.998 | locus YGR229C, strain SMI1, hits give low values 1 | locus YGR252W, strain gcn5, hits give low values 1.06 | locus YHR013C, strain ard1, hits give low values 0.922 | locus YHR027C, strain rpn1, hits give low values 0.99 | locus YHR030C, strain SLT2, hits give low values 0.997 and 1.05 | locus YHR079C, strain IRE1 (second series), hits give low values 0.983 | locus YHR079C, strain IRE1, hits give low values 1.03 | locus YHR094C, strain hxt1, hits give low values 0.975 | locus YHR129C, strain ARP1, hits give low values 1 | locus YHR142W, strain chs7, hits give low values 1.01 | locus YHR200W, strain rpn10, hits give low values 1 | locus YIL066C, strain RNR3, hits give low values 1 | locus YIL073C, strain SPO22, hits give low values 1 | locus YIL125W, strain kgd1, hits give low values 0.978 | locus YIR030C, strain dcg1, hits give low values 0.976 | locus YJL092W, strain hpr5, hits give low values 0.986 | locus YJL095W, strain BCK1 (second series), hits give low values 0.993 | locus YJL095W, strain BCK1, hits give low values 1.05 and 1.02 | locus YJL115W, strain asf1, hits give low values 0.993 | locus YJL129C, strain trk1, hits give low values 1.01 | locus YJL134W, strain LCB3, hits give low values 0.994 | locus YJL154C, strain vps35, hits give low values 0.998 | locus YJL164C, strain tpk1, hits give low values 1.01 | locus YJL166W, strain qcr8, hits give low values 0.992 | locus YJL168C, strain set2, hits give low values 0.984 | locus YJL187C, strain SWE1 (second series), hits give low values 1.02 | locus YJL187C, strain SWE1, hits give low values 0.991 | locus YJR043C, strain POL32, hits give low values 1.01 | locus YJR066W, strain TOR1, hits give low values 0.987 | locus YJR075W, strain HOC1, hits give low values 1 | locus YKL009W, strain mrt4, hits give low values 1.01 | locus YKL068W, hits give low values 0.984 | locus YKL085W, strain MDH1 (second series), hits give low values 0.996 | locus YKL085W, strain MDH1, hits give low values 0.996 | locus YKL160W, strain elf1, hits give low values 1.02 | locus YKL190W, strain CNB1, hits give low values 1.01 | locus YKR001C, strain vps1, hits give low values 0.948 | locus YKR026C, strain gcn3, hits give low values 0.979 | locus YKR091W, strain srl3, hits give low values 0.981 | locus YLL001W, strain dnm1, hits give low values 1.01 | locus YLL026W, hits give low values 0.999 | locus YLL041C, strain sdh2, hits give low values 0.999 | locus YLR027C, strain aat2, hits give low values 0.998 | locus YLR039C, strain RIC1, hits give low values 1.04 | locus YLR058C, strain SHM2, hits give low values 1 | locus YLR102C, strain apc9, hits give low values 0.977 | locus YLR113W, strain HOG1, hits give low values 1.05 | locus YLR221C, strain rsa3, hits give low values 0.999 | locus YLR258W, strain gsy2, hits give low values 0.988 | locus YLR262C, strain YPT6 (second series), hits give low values 1 | locus YLR262C, strain YPT6, hits give low values 1.02 | locus YLR268W, strain sec22, hits give low values 0.959 | locus YLR320W, strain mms22, hits give low values 0.97 | locus YLR330W, strain CHS5, hits give low values 0.996 | locus YLR342W, strain FKS1 (second series), hits give low values 1.03 | locus YLR342W, strain FKS1, hits give low values 0.954 | locus YLR357W, strain rsc2, hits give low values 0.97 | locus YLR370C, strain arc18, hits give low values 0.991 | locus YLR371W, strain rom2, hits give low values 0.971 | locus YLR384C, strain iki3, hits give low values 0.976 | locus YLR418C, strain cdc73, hits give low values 1 | locus YML016C, strain PPZ1, hits give low values 0.995 | locus YML032C, strain rad52, hits give low values 1 | locus YML120C, strain ndi1, hits give low values 1.01 | locus YML124C, strain tub3, hits give low values 0.986 | locus YMR058W, strain fet3, hits give low values 0.985 | locus YMR078C, strain ctf18, hits give low values 0.969 | locus YMR125W, strain sto1, hits give low values 0.972 | locus YMR129W, hits give low values 0.989 | locus YMR205C, strain PFK2, hits give low values 0.936 | locus YMR223W, strain ubp8, hits give low values 0.992 | locus YMR231W, strain pep5, hits give low values 0.969 | locus YMR307W, strain GAS1, hits give low values 1.06 | locus YNL067W, strain RPL9B, hits give low values 1.01 | locus YNL071W, strain lat1, hits give low values 0.984 | locus YNL183C, strain NPR1, hits give low values 0.996 | locus YNL209W, strain ssb2, hits give low values 0.978 | locus YNL233W, strain BNI4, hits give low values 1 | locus YNL248C, strain rpa49, hits give low values 1.04 | locus YNL250W, strain rad50, hits give low values 0.978 | locus YNL271C, strain bni1, hits give low values 1 | locus YNL298W, strain CLA4, hits give low values 0.972 | locus YNL307C, strain MCK1, hits give low values 0.97 | locus YNL322C, strain KRE1 (second series), hits give low values 0.987 | locus YNL322C, strain KRE1, hits give low values 1 | locus YNR049C, strain mso1, hits give low values 0.993 | locus YNR052C, strain pop2, hits give low values 0.986 | locus YOL006C, strain TOP1, hits give low values 0.962 | locus YOL012C, strain htz1 1.06 | locus YOL147C, strain pex11, hits give low values 0.983 | locus YOR001W, strain rrp6, hits give low values 1.03 | locus YOR061W, strain CKA2, hits give low values 0.977 | locus YOR069W, strain VPS5, hits give low values 0.992 | locus YOR070C, strain gyp1, hits give low values 1.01 | locus YOR080W, strain dia2, hits give low values 0.974 | locus YOR083W, strain WHI5, hits give low values 1.02 | locus YOR106W, strain vam3, hits give low values 1.02 | locus YOR136W, strain idh2, hits give low values 0.981 | locus YOR144C, strain elg1, hits give low values 0.987 | locus YOR184W, strain ser1, hits give low values 0.994 | locus YOR231W, strain MKK1, hits give low values 1.06 | locus YOR265W, strain rbl2, hits give low values 1 | locus YOR270C, strain vph1, hits give low values 0.989 | locus YOR290C, strain snf2, hits give low values 0.922 | locus YOR316C, strain cot1, hits give low values 0.994 | locus YPL051W, strain arl3, hits give low values 1.03 | locus YPL078C, strain atp4, hits give low values 1.01 | locus YPL106C, strain sse1, hits give low values 0.976 | locus YPL240C, strain hsp82, hits give low values 0.966 | locus YPL256C, strain CLN2, hits give low values 1.04 | locus YPR119W, strain clb2, hits give low values 0.98 | locus YPR141C, strain kar3, hits give low values 0.98 | locus YPR163C, strain tif3, hits give low values 0.984 | locus YPR167C, strain met16, hits give low values 0.972 | strain wtn01, hits give low values 0.971
